According to PubChem BioAssay (NCI):
Compounds without any hit were thinned out: in the full panel of roughly 83,000, 20% have a hit.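 Testing used 96-well plates and a 48-hour single-concentration exposure. Example: -40 means 40% of the starting cells died.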 Unmarked numbers belong to inactive results. The source made the active and inactive calls. How the source made its calls: active means growth percent below 10; inactive means the rest.

System: NCI-H460 lung
Assay: NCI-60 one-dose screen, 48 h (100 = growth as untreated, 0 = no growth, -100 = all killed)
Settings: 10 µM unless noted

SMILES	growth
O=C(Nc1cccc2ccccc12)c1cc2ccccc2cc1O	7.16% (active)
C=C(C)[C@@H]1CC[C@]2(COCCC#N)CC[C@]3(C)[C@H](CC[C@@H]4[C@@](C)(CCCNCCC#N)[C@H](C(=C)C)CC[C@]43C)[C@@H]12	9.8% [100 µM] (active)
Cc1ccc(-c2cn(C/C=C3\C=CN(S(=O)(=O)c4ccccc4)CC3)nn2)cc1	99.1%
CN(C)c1ccc(-c2ccc(-c3ccc(C(=N)N)cc3)s2)cc1	-71.1% (active)
CCOC(=O)c1nn(C2CCCCO2)c2ccc(NC(=O)CN3CCOCC3)cc12 (centres undefined)	101%
Cn1cc(-c2noc(-c3cn(C)c4ncc(Br)cc34)n2)c2cc(Cl)ccc21	25.8%
Cc1cc2c(C(C)C)c(O)c(O)c(C=NCc3ccoc3)c2c(O)c1-c1c(C)cc2c(C(C)C)c(O)c(O)c(C=NCc3ccco3)c2c1O	25.5%
Cc1cccc(C[C@H](NC(=O)Nc2ccc(C)cc2F)C(=O)N[C@@H]2C(=O)N3C[C@H](O)C[C@H]3C(=O)N3CCN(C)C[C@H]3C(=O)N[C@@H](C)C(=O)N3C[C@H](C)C[C@H]3C(=O)O[C@H]2C)c1	42.5%
COc1cc2c(c(Br)c1N)-c1cc(Br)c(N)cc1C2=O	45.7%
CCN(CC)CCSC(=O)C(O)(c1ccccc1)C1CCCC1 (centres undefined)	115%
CCN(CC)CCCOc1ccc2c(c1)O/C(=C\c1cccc(OC)c1)C2=O	87.2%
CCOC(=O)/C(C#N)=C(\C)CCc1ccccc1	105%
O=C(CCN1CCCCC1)c1ccc(Cl)cc1	97.8%
C[C@H]1[C@H](C)CC[C@]2(C(=O)O)CC[C@]3(C)C(=CC[C@@H]4[C@@]5(C)C/C(=C/c6ccco6)C(=O)C(C)(C)[C@@H]5CC[C@]43C)[C@H]12	-55.6% [100 µM] (active)
Cc1ccc(NC(=O)N[C@@H](Cc2cc(F)cc(F)c2)C(=O)N[C@@H]2C(=O)N3CCC[C@H]3C(=O)N3CCOC[C@H]3C(=O)N[C@@H](C)C(=O)N3C[C@H](C)C[C@H]3C(=O)O[C@H]2C)cc1	26.4%
CCCCOC(=O)c1c(C)[nH]c(/C=C2\N=C(c3ccc[nH]3)C=C2OC)c1C	6.62% (active)
O=C(O)c1cn(C2CC2)c2cc(N3CCN(Cc4cc(Cl)ccc4O)CC3)c(F)cc2c1=O	52%
C[n+]1cccc(NC(=O)c2ccc3ccc4ccc(C(=O)Nc5ccc[n+](C)c5)nc4c3n2)c1	-7.42% (active)
O=c1cc(-c2ccccc2)oc2cc(OCc3cn(Cc4ccc(F)cc4)nn3)cc(O)c12	71.4% [100 µM]
CCc1ccc(NC(=O)N[C@@H](Cc2cc(F)cc(F)c2)C(=O)N[C@@H]2C(=O)N3C[C@H](O)C[C@H]3C(=O)N3CCOC[C@H]3C(=O)N[C@@H](C)C(=O)N3C[C@H](C)C[C@H]3C(=O)O[C@H]2C)cc1	46.5%
C=C(CC(=O)OC)C(C)=O	111%
O=C1/C(=C\c2cn(CC(O)CN3CCCCC3)c3ccccc23)c2ccccc2N1c1c(Cl)cccc1Cl (centres undefined)	-82.7% (active)
CC/C=C(\C)C(CCC)(CN=O)C(=O)OCC (centres undefined)	114%
CN(C)C(=S)Sc1ccc([N+](=O)[O-])cc1[N+](=O)[O-]	-41.6% (active)

System: HOP-92 NSCLC
Assay: as above
Settings: 10 µM unless noted

SMILES	growth
CC(C)C1=NOC(=O)C1=Cc1cn(-c2ccccc2)nc1-c1ccccc1	85.2%
CCN(CC)CCCNCc1cc(-c2ccccc2)nc2ccccc12	49.5%
CCOC(=O)CCC[P+](c1ccccc1)(c1ccccc1)c1ccccc1	71.4%
Cc1cccc(C[C@H](NC(=O)Nc2ccc(Cl)cc2F)C(=O)N[C@@H]2C(=O)N3C[C@H](O)C[C@H]3C(=O)N3CCN(C)C[C@H]3C(=O)N[C@@H](C)C(=O)N3C[C@H](C)C[C@H]3C(=O)O[C@H]2C)c1	33.2%
COc1cc(C)cc2oc3oc(=O)c(C(=O)c4cc5cc(Br)ccc5o4)cc3c(=O)c12	102%
COc1ccc(CC(C#N)c2ccc(Cl)cc2)cc1 (centres undefined)	83.8%
Clc1ccc(/C=N/Nc2nc3ccccc3s2)c(Cl)c1	44.6%
COC(=O)[C@]12CCC(C)(C)C[C@H]1C1=CC[C@@H]3[C@@]4(C)C/C(=C/c5cccnc5)C(=O)C(C)(C)[C@@H]4CC[C@@]3(C)[C@]1(C)CC2	-61.5% [100 µM] (active)
Cn1cc(-c2nnc(-c3cn(C)c4ncccc34)o2)c2ccccc21	7.94% (active)
Cc1ccc(C2=C/C(=C/c3ccc(Br)cc3)C(=O)N2CCc2ccc(S(N)(=O)=O)cc2)cc1	89.9%
COc1ccc2nc3cc(Cl)ccc3c(Nc3ccc(O)cc3)c2c1	78.9%
CCCCN(CC)CC(CC)Nc1cc(OC)cc2cccnc12 (centres undefined)	89.4%
O=C(Nc1cccc2ccccc12)c1cc2ccccc2cc1O	-22% (active)
C=C(C)[C@@H]1CC[C@]2(COCCC#N)CC[C@]3(C)[C@H](CC[C@@H]4[C@@](C)(CCCNCCC#N)[C@H](C(=C)C)CC[C@]43C)[C@@H]12	-14.6% [100 µM] (active)
Cc1ccc(-c2cn(C/C=C3\C=CN(S(=O)(=O)c4ccccc4)CC3)nn2)cc1	92.7%
CN(C)c1ccc(-c2ccc(-c3ccc(C(=N)N)cc3)s2)cc1	24.5%
CCOC(=O)c1nn(C2CCCCO2)c2ccc(NC(=O)CN3CCOCC3)cc12 (centres undefined)	108%
Cn1cc(-c2noc(-c3cn(C)c4ncc(Br)cc34)n2)c2cc(Cl)ccc21	76.7%

SMILES	growth
Cc1cc2c(C(C)C)c(O)c(O)c(C=NCc3ccoc3)c2c(O)c1-c1c(C)cc2c(C(C)C)c(O)c(O)c(C=NCc3ccco3)c2c1O	21%
Cc1cccc(C[C@H](NC(=O)Nc2ccc(C)cc2F)C(=O)N[C@@H]2C(=O)N3C[C@H](O)C[C@H]3C(=O)N3CCN(C)C[C@H]3C(=O)N[C@@H](C)C(=O)N3C[C@H](C)C[C@H]3C(=O)O[C@H]2C)c1	38.9%
COc1cc2c(c(Br)c1N)-c1cc(Br)c(N)cc1C2=O	54.9%
CCN(CC)CCSC(=O)C(O)(c1ccccc1)C1CCCC1 (centres undefined)	77%
CCN(CC)CCCOc1ccc2c(c1)O/C(=C\c1cccc(OC)c1)C2=O	84.3%
CCOC(=O)/C(C#N)=C(\C)CCc1ccccc1	81.5%
O=C(CCN1CCCCC1)c1ccc(Cl)cc1	83.1%
C[C@H]1[C@H](C)CC[C@]2(C(=O)O)CC[C@]3(C)C(=CC[C@@H]4[C@@]5(C)C/C(=C/c6ccco6)C(=O)C(C)(C)[C@@H]5CC[C@]43C)[C@H]12	-87.7% [100 µM] (active)
Cc1ccc(NC(=O)N[C@@H](Cc2cc(F)cc(F)c2)C(=O)N[C@@H]2C(=O)N3CCC[C@H]3C(=O)N3CCOC[C@H]3C(=O)N[C@@H](C)C(=O)N3C[C@H](C)C[C@H]3C(=O)O[C@H]2C)cc1	39.4%
CCCCOC(=O)c1c(C)[nH]c(/C=C2\N=C(c3ccc[nH]3)C=C2OC)c1C	-17% (active)
O=C(O)c1cn(C2CC2)c2cc(N3CCN(Cc4cc(Cl)ccc4O)CC3)c(F)cc2c1=O	59.9%
C[n+]1cccc(NC(=O)c2ccc3ccc4ccc(C(=O)Nc5ccc[n+](C)c5)nc4c3n2)c1	57.5%
O=c1cc(-c2ccccc2)oc2cc(OCc3cn(Cc4ccc(F)cc4)nn3)cc(O)c12	-3.35% [100 µM] (active)
C=C(CC(=O)OC)C(C)=O	112%
O=C1/C(=C\c2cn(CC(O)CN3CCCCC3)c3ccccc23)c2ccccc2N1c1c(Cl)cccc1Cl (centres undefined)	-87.4% (active)
CC/C=C(\C)C(CCC)(CN=O)C(=O)OCC (centres undefined)	102%
CN(C)C(=S)Sc1ccc([N+](=O)[O-])cc1[N+](=O)[O-]	0.304% (active)
